Here are results for 10 compounds from PubChem BioAssay (Tox21).

A short description of assay [1]: qHTS assay to identify small molecule that activate the aryl hydrocarbon receptor (AhR) signaling pathway - cell viability counter screen (AID 743086).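 Also: HepG2 liver cells carrying the AhR DRE luciferase reporter; series mostly up to about 70 µM; nearly all actives have a fitted effect of over 45% in size.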 The method in brief:
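HepG2-AhR-luc (HG2L7.5c1) cells, 4000/well, treated 24 h at 37 C with compound; viability measured as CellTiter-Fluor fluorescence after 30 min in the same wells as the luciferase read.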
A general note: qHTS replaces the single test concentration by a dilution series.

Assay [2] can be described thus: qHTS assay to identify small molecule antagonists of the peroxisome proliferator-activated receptor gamma (PPARg) signaling pathway - cell viability counter screen (AID 743194). Also: nearly all actives have a fitted effect of over 55% in size. The note with it: Potency: co-treated with 50 nM rosiglitazone unless noted. The gist of the method:
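Cytotoxicity counter screen in PPARg-bla HEK293H cells, same wells as reporter assay. Compounds plus 50 nM rosiglitazone (final) for 17 h at 37 C, then viability read by CellTiter-Glo luminescence.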

Assay [3] is described as follows: qHTS assay for small molecule agonists of the antioxidant response element (ARE) signaling pathway (AID 743202; active = well fitted activation curve with a large enough effect in the signal ratio in the repeat runs, not every such curve was filed as active; the % refers to the signal ratio; also: potency is read from the fitted curve at half-maximal effect). The gist of the method: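 HepG2 ARE-bla cells; 16 h treatment at 37 C; FRET-based beta-lactamase fluorescence read after 2 h substrate incubation at room temperature.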
Assay [4] can be described thus: qHTS assay for small molecule agonists of the antioxidant response element (ARE) signaling pathway - cell viability counter screen (AID 743203; calls by dose curve; also: nearly all actives have a fitted effect of over 55% in size; also: potency is read from the fitted curve at half-maximal effect). The gist of the method: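 ATP content via CellTiter-Glo luminescence served as the viability measure. Cells: ARE-bla HepG2, 2,000 per well. Exposure: 16 hrs, 37C/5% CO2.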
Assay [5] can be described thus: qHTS assay for small molecule activators of the heat shock response signaling pathway - cell viability counter screen (AID 743209). Also: nearly all actives have a fitted effect of over 50% in size. Also: potency is read from the fitted curve at half-maximal effect. The gist of the method:
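Compounds dissolved in DMSO were added to overnight-plated HSE-bla HeLa cells and left 5 h at 37 C. Cell viability was quantified by luminescence using CellTiter-Glo.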

Assay [6] is described as follows: qHTS assay for small molecule activators of the heat shock response signaling pathway (AID 743210; active = well fitted activation curve with a large enough effect in the signal ratio in the repeat runs, with a control signal flat, not every such curve was filed as active; the % refers to the signal ratio;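 also: HeLa cells with beta-lactamase reporter driven by heat shock elements; series mostly up to about 63 µM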). The gist of the method:
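Following overnight attachment, HSE-bla HeLa cells received test compounds for 5 h at 37 C; beta-lactamase activity was then detected via FRET substrate fluorescence.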

The nature of assay [7]: qHTS assay to identify small molecule agonists of the peroxisome proliferator-activated receptor delta (PPARd) signaling pathway - cell viability counter screen (AID 743211). Also: nearly all actives have a fitted effect of over 55% in size. Also: potency is read from the fitted curve at half-maximal effect. The gist of the method:
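Multiplexed format: after the 2 h room-temperature LiveBLAzer B/G FRET step, CellTiter-Glo was added to the same wells. Luminescence after 30 min gave cell viability; compound exposure was 17 h at 37C.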

Assay [8] concerns the target Peroxisome proliferator-activated receptor delta (Homo sapiens) (UniProt Q03181). Put plainly: qHTS assay to identify small molecule antagonists of the peroxisome proliferator-activated receptor delta (PPARd) signaling pathway (AID 743215; active = well fitted inhibition curve with a large enough effect in the signal ratio in the repeat runs, not every such curve was filed as active; the % refers to the signal ratio;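 also: cells stimulated with agonist L165041 at 300 nM final during compound exposure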; also: potency is read from the fitted curve at half-maximal effect). The gist of the method: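 Here, a reporter line (HEK293H, beta-lactamase under a UAS) measures PPARd signaling. Compounds are tested against agonist L165041 at 300 nM final concentration over 17 h at 37 C, with fluorescence read after substrate.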

In assay [9] the target is Bile acid receptor (Homo sapiens) (UniProt Q96RI1). Put plainly: qHTS assay to identify small molecule antagonists of the farnesoid-X-receptor (FXR) signaling pathway (AID 743217; active = well fitted inhibition curve with a large enough effect in the signal ratio in the repeat runs, not every such curve was filed as active; the % refers to the signal ratio). The method in brief: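 Test compounds are pin-transferred onto FXR-bla HEK 293T cells, then chenodeoxycholic acid is added at 50 uM final. After 16 h at 37 °C, LiveBLAzer B/G substrate is applied for 2 h at room temperature and fluorescence read.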
Chain of Bile acid receptor (Homo sapiens) (Q96RI1 whole entry, looked up): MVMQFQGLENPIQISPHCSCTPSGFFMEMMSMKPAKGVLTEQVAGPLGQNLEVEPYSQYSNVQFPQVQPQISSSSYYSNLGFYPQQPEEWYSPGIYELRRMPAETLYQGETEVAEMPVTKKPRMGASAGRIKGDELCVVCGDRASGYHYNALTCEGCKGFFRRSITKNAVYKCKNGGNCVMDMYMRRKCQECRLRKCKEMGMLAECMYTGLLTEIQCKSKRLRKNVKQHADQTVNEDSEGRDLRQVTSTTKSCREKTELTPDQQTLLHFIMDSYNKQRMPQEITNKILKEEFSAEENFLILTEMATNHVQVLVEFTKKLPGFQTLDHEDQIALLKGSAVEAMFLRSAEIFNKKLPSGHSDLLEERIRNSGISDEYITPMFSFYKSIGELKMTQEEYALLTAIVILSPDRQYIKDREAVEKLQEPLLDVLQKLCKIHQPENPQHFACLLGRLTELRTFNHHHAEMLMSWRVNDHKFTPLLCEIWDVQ

Assay [10] in a line: qHTS assay to identify small molecule agonists of the farnesoid-X-receptor (FXR) signaling pathway - cell viability counter screen (AID 743218). Also: nearly all actives have a fitted effect of over 45% in size. Also: potency is read from the fitted curve at half-maximal effect. The method in brief:
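Quantitative HTS counter screen measuring ATP-based viability via CellTiter-Glo luminescence in HEK 293T cells carrying a UAS-driven beta-lactamase reporter, after 16 h compound exposure at 37 C.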

In assay [11] the target is Bile acid receptor (Homo sapiens) (UniProt Q96RI1). Put plainly: qHTS assay to identify small molecule agonists of the farnesoid-X-receptor (FXR) signaling pathway (AID 743220; active = well fitted activation curve with a large enough effect in the signal ratio in the repeat runs, not every such curve was filed as active; the % refers to the signal ratio). The gist of the method:
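FXR-UAS-bla HEK 293T cells carrying a UAS-driven beta-lactamase reporter were plated for 5 h at 37C/5% CO2, then exposed to DMSO-dissolved Tox21 10K compounds for 16 h at 37C. A LiveBLAzer B/G FRET substrate was loaded for 2 h at room temperature before fluorescence reading.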

Assay [12] addresses Vitamin D3 receptor (Homo sapiens) (UniProt P11473). Put plainly: qHTS assay to identify small molecule agonists of the vitamin D receptor (VDR) signaling pathway (AID 743222; calls by dose curve). The method in brief: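 Tox21 cell reporter format: VDR-bla line, 16 h compound exposure in 5% CO2 at 37C, then fluorescence intensity after 2 h with LiveBLAzer B/G FRET substrate.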
The target is the same in assay [13]. Put plainly: qHTS assay to identify small molecule antagonists of the vitamin D receptor (VDR) signaling pathway (AID 743223; active = well fitted inhibition curve with a large enough effect in the signal ratio in the repeat runs, not every such curve was filed as active; the % refers to the signal ratio). The gist of the method:
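After VDR-bla cells are plated and left 4 h at 37C, DMSO-dissolved compounds and 3 nM (final) calcitriol agonist are added. Incubation continues 16 h at 37C; FRET beta-lactamase substrate then develops 2 h at room temperature.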

Assay [14] deals with Aryl hydrocarbon receptor (Homo sapiens) (UniProt P35869). Put plainly: qHTS assay to identify small molecule that activate the aryl hydrocarbon receptor (AhR) signaling pathway (AID 743085). Also: nearly all actives have a fitted effect of over 15% in size. Also: potency is read from the fitted curve at half-maximal effect.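 As to activation: HG2L7.5c1 human HepG2 liver cells with stably integrated DRE-driven firefly reporter; series mostly up to about 70 µM.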 The gist of the method: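 Reporter assay in engineered HepG2 line HG2L7.5c1, whose plasmid carries twenty dioxin responsive elements upstream of firefly luciferase. Treatment lasted 24 h at 37C; ONE-Glo luminescence gauged induction.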
Chain of Aryl hydrocarbon receptor (Homo sapiens) (P35869 whole entry, looked up): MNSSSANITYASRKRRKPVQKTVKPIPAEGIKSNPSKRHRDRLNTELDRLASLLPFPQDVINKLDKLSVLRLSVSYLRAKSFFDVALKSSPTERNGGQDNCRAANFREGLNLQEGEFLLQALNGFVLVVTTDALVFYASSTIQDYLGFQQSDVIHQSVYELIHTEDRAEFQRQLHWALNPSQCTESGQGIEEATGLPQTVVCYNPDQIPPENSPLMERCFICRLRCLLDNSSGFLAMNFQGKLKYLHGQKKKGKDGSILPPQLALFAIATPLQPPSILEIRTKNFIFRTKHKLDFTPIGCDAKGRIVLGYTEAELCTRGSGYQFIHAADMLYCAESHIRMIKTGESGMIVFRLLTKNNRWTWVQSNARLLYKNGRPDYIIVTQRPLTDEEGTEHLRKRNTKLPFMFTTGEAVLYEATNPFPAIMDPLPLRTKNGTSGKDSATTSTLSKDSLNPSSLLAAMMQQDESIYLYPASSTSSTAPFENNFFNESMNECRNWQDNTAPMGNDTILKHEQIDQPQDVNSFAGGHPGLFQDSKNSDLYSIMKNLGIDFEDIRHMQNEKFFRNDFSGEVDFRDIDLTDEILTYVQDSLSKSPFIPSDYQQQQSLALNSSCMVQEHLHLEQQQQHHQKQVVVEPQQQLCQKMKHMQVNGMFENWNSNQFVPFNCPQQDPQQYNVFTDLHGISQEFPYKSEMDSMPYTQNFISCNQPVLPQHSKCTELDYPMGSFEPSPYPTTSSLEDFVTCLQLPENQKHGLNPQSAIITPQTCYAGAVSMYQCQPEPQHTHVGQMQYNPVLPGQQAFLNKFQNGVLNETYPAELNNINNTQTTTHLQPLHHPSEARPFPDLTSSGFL

Assay [15] in a line: qHTS assay to identify small molecule antagonists of the farnesoid-X-receptor (FXR) signaling pathway - cell viability counter screen (AID 743221; active = well fitted cell-killing curve with a large enough effect in the repeat runs, not every such curve was filed as active; also: nearly all actives have a fitted effect of over 50% in size). The gist of the method:
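CellTiter-Glo, 30 min RT, luminescence; same wells as the LiveBLAzer FRET read. Cells: FXR-UAS-bla HEK 293T. Treatment: compound with chenodeoxycholic acid 50 uM final, 16 h at 37 C.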

Assay [16] has as its target Peroxisome proliferator-activated receptor gamma (Homo sapiens) (UniProt P37231). Put plainly: qHTS assay to identify small molecule antagonists of the peroxisome proliferator-activated receptor gamma (PPARg) signaling pathway (AID 743191; calls by dose curve; also: series mostly up to about 63 µM; nearly all actives have a fitted effect of over 30% in size). The method in brief: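 GeneBLAzer PPARg UAS-bla HEK293H cells, 5 h post-plating, exposed to compounds 17 h at 37C. LiveBLAzer B/G FRET substrate added for 1 h at room temperature; beta-lactamase reporter read by fluorescence intensity.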

Assay [17] is described as follows: qHTS assay to identify small molecule antagonists of the peroxisome proliferator-activated receptor delta (PPARd) signaling pathway - cell viability counter screen (AID 743213). Also: nearly all actives have a fitted effect of over 50% in size. Also: potency is read from the fitted curve at half-maximal effect. The gist of the method: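 PPARd-bla HEK293H cells (3000/well) got compound plus 300 nM L165041 agonist for 17 h at 37 C. Viability in the same wells came from CellTiter-Glo luminescence after 30 min at room temperature.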

In assay [18] the target is Peroxisome proliferator-activated receptor delta (Homo sapiens) (UniProt Q03181). Put plainly: qHTS assay to identify small molecule agonists of the peroxisome proliferator-activated receptor delta (PPARd) signaling pathway (AID 743212; calls by dose curve). The gist of the method: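 Tox21 library screened in GeneBLAzer PPARd UAS-bla HEK293H cells. After compound treatment at 37 C, a FRET-based beta-lactamase substrate was applied for 2 h and fluorescence recorded.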
Chain of Peroxisome proliferator-activated receptor delta (Homo sapiens) (Q03181 whole entry, looked up): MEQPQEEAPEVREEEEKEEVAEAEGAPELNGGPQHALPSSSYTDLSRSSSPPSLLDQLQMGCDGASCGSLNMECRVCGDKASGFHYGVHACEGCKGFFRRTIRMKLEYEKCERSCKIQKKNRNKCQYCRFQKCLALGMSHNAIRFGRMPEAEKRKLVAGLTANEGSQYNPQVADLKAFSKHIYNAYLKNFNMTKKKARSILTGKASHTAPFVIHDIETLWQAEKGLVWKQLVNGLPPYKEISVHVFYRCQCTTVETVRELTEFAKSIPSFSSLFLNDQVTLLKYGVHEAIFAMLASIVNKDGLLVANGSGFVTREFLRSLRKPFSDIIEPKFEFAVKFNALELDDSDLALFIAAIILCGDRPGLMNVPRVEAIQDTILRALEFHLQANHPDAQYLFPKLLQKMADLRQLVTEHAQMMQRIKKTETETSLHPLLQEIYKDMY

Assay [19] deals with Peroxisome proliferator-activated receptor gamma (Homo sapiens) (UniProt P37231). Put plainly: qHTS assay to identify small molecule agonists of the peroxisome proliferator-activated receptor gamma (PPARg) signaling pathway (AID 743094; active = well fitted activation curve with a large enough effect in the signal ratio in the repeat runs, not every such curve was filed as active; the % refers to the signal ratio). The gist of the method:
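Agonism was assessed in a beta-lactamase reporter system, HEK293H cells with a stably integrated UAS-bla construct under PPARg control; the 17 h treatment at 37C preceded a 1 h room-temperature FRET substrate read.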

Where “and” joins values, the source holds several entries; their conditions need not be identical. Equal values may be shown once. Results filed as inconclusive are left out. Unmarked numbers belong to inactive results. Calls of active or inactive are those of the source. Unless noted, calls follow the shape of the dose curve; as a rule, active = well fitted curve in the direction sought with a large enough effect in the repeat runs; inconclusive = weak or mixed curves; inactive = no such curve, though single readings can be large; an effect the other way counts as inactive or inconclusive.

Chain of Peroxisome proliferator-activated receptor gamma (Homo sapiens) (P37231 whole entry, looked up): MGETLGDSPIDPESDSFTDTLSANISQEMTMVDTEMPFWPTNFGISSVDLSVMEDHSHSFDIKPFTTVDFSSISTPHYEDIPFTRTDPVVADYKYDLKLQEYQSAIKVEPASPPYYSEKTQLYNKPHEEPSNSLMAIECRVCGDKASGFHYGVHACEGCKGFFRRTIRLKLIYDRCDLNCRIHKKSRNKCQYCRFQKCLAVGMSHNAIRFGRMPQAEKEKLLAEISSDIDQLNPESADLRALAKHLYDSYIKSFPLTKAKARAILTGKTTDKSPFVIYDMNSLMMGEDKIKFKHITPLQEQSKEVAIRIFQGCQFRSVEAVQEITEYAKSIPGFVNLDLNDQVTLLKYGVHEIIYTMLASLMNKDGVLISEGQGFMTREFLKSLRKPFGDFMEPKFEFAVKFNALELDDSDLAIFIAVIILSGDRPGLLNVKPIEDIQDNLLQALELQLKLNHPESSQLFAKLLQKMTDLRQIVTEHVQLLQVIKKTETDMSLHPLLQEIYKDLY
Chain of Vitamin D3 receptor (Homo sapiens) (P11473 whole entry, looked up): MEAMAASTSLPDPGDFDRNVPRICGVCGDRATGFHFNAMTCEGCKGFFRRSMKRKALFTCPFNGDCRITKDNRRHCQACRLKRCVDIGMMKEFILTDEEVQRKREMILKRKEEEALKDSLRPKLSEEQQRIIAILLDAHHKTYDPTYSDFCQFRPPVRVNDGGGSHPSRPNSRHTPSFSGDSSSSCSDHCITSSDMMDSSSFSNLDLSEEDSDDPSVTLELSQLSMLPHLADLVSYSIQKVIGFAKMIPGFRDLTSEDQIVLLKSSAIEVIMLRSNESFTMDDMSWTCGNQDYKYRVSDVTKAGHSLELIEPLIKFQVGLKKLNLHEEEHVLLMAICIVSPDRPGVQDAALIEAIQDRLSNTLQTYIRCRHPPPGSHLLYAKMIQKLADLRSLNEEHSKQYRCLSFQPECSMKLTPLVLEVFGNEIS

On to `O=Cc1ccccc1`, for which the Potency entry in [1], in [2], in [3], in assay [4], in assay [5] and in [6] was “inactive” in each case. The Potency entry in assay [7], in assay [8], in assay [9], in [10], in assay [11] and in assay [12] was “inactive” in each case. Further, the Potency entry in assay [13] was “inactive”.

Consider `Oc1cc(Cl)c(Cl)c(Cl)c1Cl`, for which the Potency in [14] was 11.9 µM (active); in assay [5] it was 13.5 µM (active); in [10] it was 47.8 µM (active). For the same compound, the Potency result in [1] and in assay [15] was “inactive” each time.

Regarding `O=C(CCCCl)c1ccc(F)cc1`, the Potency entry in [16], in [2], in [3], in assay [4], in assay [5] and in assay [6] was “inactive” throughout. Further, the Potency result in assay [7], in assay [17], in assay [10] and in assay [15] was “inactive” in each case.

In the case of `c1ccc(N=NNc2ccccc2)cc1`, the Potency in assay [14] is 10 µM (active) and 34.4 µM (active); in [3] it was 9.69 µM (active); in assay [7] it was 56.8 µM (active). The Potency result in assay [2], in assay [4], in [5], in assay [6], in [18] and in [8] was “inactive” throughout. In addition, the Potency entry in assay [10] and in assay [15] was “inactive” in each case.

Take `Nc1ccc(Cl)cc1C(=O)c1ccccc1F`: the Potency entry in assay [2], in [4], in assay [5], in [6], in assay [7] and in assay [18] was “inactive” each time. Moreover, the Potency entry in assay [8], in [9], in assay [11] and in assay [15] was “inactive” in each case.

Take `CO/N=C(\C(=O)OC)c1ccccc1CO/N=C(\C)c1cccc(C(F)(F)F)c1`: the Potency result in assay [14], in assay [1] and in [18] was “inactive” each time. In addition, the Potency in [7] was 21.9 µM (active); in assay [17] it was 21.9 µM (active); in [8] it was 4.9 µM (active).

Take `CC#C[C@]1(O)CC[C@H]2[C@@H]3C[C@H](C)C4=CC(=O)CC[C@]4(C)[C@H]3CC[C@@]21C`: the Potency entry in assay [2], in assay [4], in [5], in assay [7], in assay [17] and in assay [10] was “inactive” throughout. Moreover, the Potency result in [11] and in assay [15] was “inactive” in each case. Besides, the Potency in assay [3] was 23.7 µM (active).

For `O=c1[nH]c2cc(Cl)ccc2n1C1CCNCC1`, the Potency result in [16], in assay [2], in assay [4], in assay [5], in [6] and in assay [7] was “inactive” in each case. The Potency result in assay [17], in [8], in assay [9], in [10], in [11] and in assay [15] was “inactive” throughout. The Potency result in [13] is “inactive”.

For the compound `CCn1cc[n+](C)c1` (tested in a mixture with another compound), the Potency entry in assay [1], in [2], in assay [3], in [4], in assay [5] and in [7] was “inactive” in each case. Besides, the Potency result in assay [17] and in [10] was “inactive” throughout.

As to `COC(=O)N(OC)c1ccccc1COc1ccn(-c2ccc(Cl)cc2)n1`, the Potency result in assay [14], in assay [1], in assay [19], in assay [10], in assay [11] and in [15] was “inactive” each time. Further, the Potency in assay [3] was 0.433 µM (active); in assay [4], 43.3 µM (active).
